# High-throughput results (PubChem BioAssay)
# H9c2 protect: protects H9c2 cardiomyocytes from peroxide injury | H2O2 injury protection, ATPLite, 2 h | protection from H2O2 cell death, % at 20 µM | 0.63% of 360,000 active | AID 588492;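 active = compounds giving at least 50% protection of heart cells from peroxide-induced death in the single-dose screen, raw or plate-pattern-corrected value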
# Neddyl block: blocks human cullin neddylation. inhibition, % at 25 µM. TR-FRET cullin neddylation, biochemical. P61081+Q13564. 0.58% of 360,000 active; in the data active = inhibition above about 36%
# HDAC3 inh: blocks human histone deacetylase 3; AID 2718; O15379; 0.15% of 320,000 active; inhibition, % at 8.3 µM; recombinant HDAC3, fluorogenic peptide/trypsin coupled, fluorescence; in the data active = inhibition above about 26%, passing the limit was not always enough
# Target sequence (O15379 whole entry, looked up): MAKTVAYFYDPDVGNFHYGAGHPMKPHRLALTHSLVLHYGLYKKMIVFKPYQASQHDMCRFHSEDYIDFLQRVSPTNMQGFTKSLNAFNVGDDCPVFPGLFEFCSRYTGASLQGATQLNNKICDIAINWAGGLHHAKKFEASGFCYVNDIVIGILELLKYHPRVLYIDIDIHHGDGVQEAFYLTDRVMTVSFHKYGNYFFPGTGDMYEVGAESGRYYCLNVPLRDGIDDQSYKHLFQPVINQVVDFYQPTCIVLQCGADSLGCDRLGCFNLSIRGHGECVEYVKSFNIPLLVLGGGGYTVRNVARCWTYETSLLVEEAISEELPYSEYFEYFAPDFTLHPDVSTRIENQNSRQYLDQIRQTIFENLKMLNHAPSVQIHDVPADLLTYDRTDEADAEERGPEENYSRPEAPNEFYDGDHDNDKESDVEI
# GRK2 inh: inhibitors of human GRK2 displacing RNA aptamer | P25098 | bead flow cytometry, FAM-aptamer displacement from GRK2 | inhibition of aptamer binding, % at 10 µM | 0.59% of 330,000 active;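 active = inhibition of aptamer binding above 40%, roughly 3 SD of noise, on plates passing a quality check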;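 also: median bead fluorescence of bound FAM aptamer so fluorescent compounds give negative values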
# Neddyl conf: confirmation of human cullin neddylation inhibitors; 13% of 1,800 active; calls only at 25 µM; shares compounds with Neddyl block; TR-FRET cullin neddylation biochemical assay; in the data active = inhibition above about 40%;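 also: neddylation substrate is the cullin 1 ring ligase complex with SKP2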
# Hits are given with their value; - = inactive; . = not tested or not shown; + = active, no number. Shown are actives, neighbours in structure and some others; about 1.8% of the full set was active somewhere.
SMILES,H9c2 protect,Neddyl block,HDAC3 inh,GRK2 inh,Neddyl conf
CC(=O)c1ccc(NC(=O)CCNC(=O)c2ccc(Cl)cc2)cc1,-,-,-,-,.
COc1ccc(-c2nn(Cc3ccccc3)cc2C(=O)N2CCN(c3ncccn3)CC2)cc1OC,-,-,-,-,.
Cc1c(C(=O)OC2CCC(C)CC2)[nH]c2c1C(=O)CCC2 (stereo unspecified),-,-,-,-,.
Cc1c(O)c(CN2CCCCC2)cc2c1oc(=O)c1ccccc12,51.6,-,-,-,.
Cc1occc1C(=O)N/N=C/C=C/c1ccc(N(C)C)cc1,-,40,-,-,.
COc1cccc(-c2cc(NC=O)c3ncc(-c4cccc(C(=O)N(C)C)c4)n3c2)c1,-,-,.,.,.
CCCn1c(=O)[nH]c(=O)c2c1nc(-c1ccc(OC(F)F)c(OC)c1)n2CCOC,-,39,-,-,-
Nc1ncnc2c1ncn2[C@@H]1O[C@H](COP(=O)(O)O)[C@@H](O)[C@H]1O,-,48.9,-,-,+
CCOC(=O)c1c(C)[nH]c(C)c1C(=O)COc1ncnc2cc([N+](=O)[O-])ccc12,64.8,-,-,-,.
COc1ccc(S(=O)(=O)NC(=O)C2(C)CCN2C(=O)Cc2cc(C)cc(C)c2)cc1 (stereo unspecified),-,-,.,.,.
Cc1nn(-c2ccccc2)c(/N=C/c2ccccc2O)c1-c1ccccc1,-,-,-,-,.
Cc1cc(C)n2nc(SCC(=O)N(CCC#N)c3ccccc3F)nc2n1,-,-,-,-,.
COc1cccc(-c2cnc3c(NC=O)cc(-c4cccc(C(=O)N(C)C)c4)cn23)c1,58,-,.,.,.
CN(C)c1ccc(/C=N/NC(=O)Cn2nnc3ccccc32)cc1,-,40,-,-,-
COc1ccc(Br)cc1C1CC(=O)N2CN(C)CSC2=C1C#N (stereo unspecified),-,-,-,-,.
COc1ccccc1C=NNC(=O)C(=O)NN=Cc1ccccc1OC,-,40.4,.,.,-
COc1ccccc1/C=N/NC(=O)CSc1ccc2ccccc2n1,-,-,-,-,.
CCOC(=O)c1cc(S(=O)(=O)N2CCN(Cc3ccccc3)CC2)cn1C,-,-,-,-,.
Cc1ccccc1CNCCCSc1ncccn1,-,-,-,-,.
O=c1c2ccccc2nc2c3ccccc3cnn12,-,44,-,-,-
Cc1nc2ccc(NC(=O)N3CCCCC3)cc2s1,-,-,-,-,.
C=CCN1C(=O)C(CC(=O)O)S/C1=N/N=C/c1ccc(N(CC)CC)cc1 (stereo unspecified),-,42.6,-,-,+
O=C(CN1C(=O)c2ccccc2C1=O)Oc1ccc(F)cc1,.,.,-,-,.
COc1ccc2sc(-c3ccccc3OC)c(C#Cc3cncn3C)c2c1,-,-,.,-,.
COc1cccc(/C=N/NC(=O)CNC(=O)C2COc3ccccc3O2)c1O (stereo unspecified),66,-,.,.,.
SMILES,H9c2 protect,Neddyl block,HDAC3 inh,GRK2 inh,Neddyl conf
Cc1cccn2c(/C=N/OCc3cccc(F)c3)c(-c3ccc(Cl)cc3)nc12,-,48,-,-,-
O=C(NNC(=O)c1csc(-c2cnccc2C(F)(F)F)n1)c1ccc(C(F)(F)F)cc1,-,42.1,-,-,-
COc1cccc(/C=N/Nc2ncnc3c2ncn3Cc2ccccc2)c1O,60,-,-,-,.
Oc1ccc(CNc2ccccc2)c2cccnc12,-,-,-,-,.
O=C(CN1C(=O)c2ccc(Br)cc2C1=O)NCC1CCCO1 (stereo unspecified),-,-,-,-,.
Cc1ccc(-n2c(SCC(=O)OC(C)C)nnc2-c2ccncc2)cc1,-,41,-,-,-
CCOc1c(C#N)c(C#N)c2nc(C)cc(C)n12,-,-,-,-,.
CCc1nnc(NC(=O)c2ccc(-c3ccccc3F)o2)s1,-,42,-,-,-
CCN(CC)C1=N/C(=C\c2ccc(OC)cc2)C(=O)N1c1ccccc1,-,48.5,.,-,-
O=C(Nc1nc(-c2ccccn2)cs1)Nc1ccc(F)cc1F,-,-,-,-,.
CC(C)c1ccc2[nH]c3c(c2c1)CCC/C3=N\NC(=O)c1ccncc1,-,-,-,-,.
O=C(COC(=O)/C=C/c1cccc(F)c1)NC1CCCCCC1,-,-,-,-,.
O=C(Nc1cccc([N+](=O)[O-])c1)NC1CCCCCCC1,-,-,-,-,.
Cc1ccc(Oc2nc3c(C)cccn3c(=O)c2/C=C(\C#N)C(N)=O)cc1,-,45.8,-,-,-
CCSc1nnc(-c2ccc(S(=O)(=O)N3CCCC3)cc2)n1C,-,46,.,-,-
COc1ccc(-c2cc(C(F)(F)F)n3nc(C(=O)N4CCCCC4)cc3n2)cc1OC,-,38,-,-,-
COC(=O)c1cc2c(ccn2-c2ccc(F)cc2)n1CC(=O)C(C)(C)C,-,-,-,-,.
CCO[C@H]1c2c(ccc3ccc(=O)oc23)OC(C)(C)[C@H]1O,-,35.4,-,-,-
NC(=O)/C(=C/c1ccco1)C(N)=S,-,68.1,-,-,-
CC1=NN(C(=O)c2ccc(Cn3nc(C)c([N+](=O)[O-])c3C)o2)C(O)(C(F)(F)F)C1 (stereo unspecified),-,-,-,-,.
CC1=CNC(=O)CC(C)(C)C1,-,-,.,.,.
COc1ccc(/C=C/c2ccc3c(Br)ccc(O)c3n2)cc1,61.8,-,-,-,.
CCN(Cc1ccccc1)C(=O)COC(=O)c1cnc(C)cn1,-,-,-,-,.
O=C(Nc1ccc2nsnc2c1)N1CCCCC1,-,43.7,-,-,-
CC(C)OC(=O)C(C#N)c1nc2ccccc2nc1N1CCCC1 (stereo unspecified),-,41.0,-,-,-
SMILES,H9c2 protect,Neddyl block,HDAC3 inh,GRK2 inh,Neddyl conf
O=C(NC1CCCCC1)C(c1ccncc1)n1c(=O)c(-c2ccccc2)nc2ccccc21 (stereo unspecified),.,45,.,.,+
COc1ccc(O)c(C(=O)c2cnn(C(=O)c3cccc(N(C)C)c3)c2)c1,-,41,30,-,-
Clc1ccc(/C=C/c2nc(Cl)c(-c3ccc(Cl)cc3)c(Cl)n2)cc1,-,41.1,.,-,-
Cc1ccc(C2CC(c3ccc(NS(C)(=O)=O)cc3)=NN2C(=O)c2ccco2)cc1 (stereo unspecified),-,.,-,-,.
CCCC(C)NC(=O)c1ccc2[nH]c3c(c2c1)CC(C)CC3 (stereo unspecified),-,-,-,-,.
COC(=O)N/N=C/c1ccc(OC(=O)/C=C/c2ccco2)cc1,-,52,-,-,-
COc1ccccc1/C=N/NC(=O)c1ccccc1NS(=O)(=O)c1ccc(C)cc1,-,51.5,-,-,.
O=C(CNC(=O)C(c1ccccc1)c1ccccc1)OCC(=O)c1cccs1,-,-,.,-,.
Cn1cncc1C#Cc1c(C=O)[nH]c2ccccc12,-,.,-,-,.
O=C(COC(=O)Cc1n[nH]c(=O)c2ccccc12)Nc1ncc(Cl)cc1Cl,67,-,-,-,.
CN1CCN(CC(=O)Nc2cc(N(C)C)nc3ccccc23)CC1,-,40.0,-,-,-
